The target of the test is rat CYP1A1, Cyp1a1 (gene 24296) (UniProt P00185). Description: NVS_ADME_rCYP1A1: NovaScreen (NVS) CYP450-related Enzyme Activity (ADME) Assay for rat CYP1A1. As for the experimental part:
NVS_ADME_rCYP1A1 is a biochemical, single-readout assay that uses extracted gene-proteins from baculovirus-insect cells in a cell-free assay. Measurements were taken 1 hour after chemical dosing in a 96-well plate.NVS_ADME_rCYP1A1 is one of one assay component(s) measured or calculated from the NVS_ADME_rCYP1A1 assay. It is designed to make measurements of enzyme activity, a form of enzyme reporter, as detected with fluorescence intensity signals by Fluorescence technology.Data from the assay component NVS_ADME_rCYP1A1 was analyzed into 1 assay endpoint. This assay endpoint, NVS_ADME_rCYP1A1, was analyzed in the positive analysis fitting direction relative to Acetonitrile as the negative control and baseline of activity. Using a type of enzyme reporter, loss-of-signal activity can be used to understand changes in the enzymatic activity as they relate to the gene Cyp1a1. Furthermore, this assay endpoint can be referred to as a primary readout, because this assay has produced multiple assay endpoints where this one serves a enzymatic activity function. To generalize the intended target to other relatable targets, this assay endpoint is annotated to the cyp intended target family, where the subfamily is xenobiotic metabolism. […]

We go through one compound from PubChem BioAssay AID2283112 (EPA ToxCast).

As a reminder, the AC50 is the midpoint of the concentration-response curve, whichever way the signal moves.

SMILES strings stand for the structures. Results filed as inconclusive are left out. The source made the active and inactive calls. The calls were made as follows: active = hit-call score of the fitted dose curve at least 0.9, where 1 is the maximum; inconclusive = response in the unintended direction; inactive = score below 0.9.

Sequence of rat CYP1A1, Cyp1a1 (gene 24296) (P00185 whole entry, looked up): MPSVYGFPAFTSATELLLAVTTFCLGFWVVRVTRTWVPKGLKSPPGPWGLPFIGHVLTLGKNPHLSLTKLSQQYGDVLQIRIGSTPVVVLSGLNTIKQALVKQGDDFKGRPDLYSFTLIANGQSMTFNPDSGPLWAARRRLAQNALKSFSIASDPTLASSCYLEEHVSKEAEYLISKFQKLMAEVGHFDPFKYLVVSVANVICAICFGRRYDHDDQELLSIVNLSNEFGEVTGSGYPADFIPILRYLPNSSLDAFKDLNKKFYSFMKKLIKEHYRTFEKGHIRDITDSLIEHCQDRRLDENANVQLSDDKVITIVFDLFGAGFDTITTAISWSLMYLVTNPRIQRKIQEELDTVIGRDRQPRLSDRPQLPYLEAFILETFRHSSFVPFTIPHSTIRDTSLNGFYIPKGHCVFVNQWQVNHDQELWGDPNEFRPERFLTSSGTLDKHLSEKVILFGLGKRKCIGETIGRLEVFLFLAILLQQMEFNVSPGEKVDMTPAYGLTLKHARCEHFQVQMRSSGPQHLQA

Regarding `C=CCOC(Cn1ccnc1)c1ccc(Cl)cc1Cl` (stereo unspecified), the AC50 is 7.73 µM (active).
